Experimental data from PubChem BioAssay (EPA / NIEHS).
Inconclusive results are not listed. A structure can be active in one record and inactive in another. Active and inactive are the calls of the source. The calls were made as follows: active = hit-call score of the fitted dose curve at least 0.9, where 1 is the maximum; inconclusive = response in the unintended direction; inactive = score below 0.9.

Assays:
[1] = biological target: human Caspase 8 (CASP8), CASP8 (gene 841) (UniProt Q14790); experiment: NVS_ENZ_hCASP8: NovaScreen (NVS) Enzymatic Assay for human Caspase 8 (CASP8) (AID 2283146)
Chain of human Caspase 8 (CASP8), CASP8 (gene 841) (Q14790 whole entry, looked up): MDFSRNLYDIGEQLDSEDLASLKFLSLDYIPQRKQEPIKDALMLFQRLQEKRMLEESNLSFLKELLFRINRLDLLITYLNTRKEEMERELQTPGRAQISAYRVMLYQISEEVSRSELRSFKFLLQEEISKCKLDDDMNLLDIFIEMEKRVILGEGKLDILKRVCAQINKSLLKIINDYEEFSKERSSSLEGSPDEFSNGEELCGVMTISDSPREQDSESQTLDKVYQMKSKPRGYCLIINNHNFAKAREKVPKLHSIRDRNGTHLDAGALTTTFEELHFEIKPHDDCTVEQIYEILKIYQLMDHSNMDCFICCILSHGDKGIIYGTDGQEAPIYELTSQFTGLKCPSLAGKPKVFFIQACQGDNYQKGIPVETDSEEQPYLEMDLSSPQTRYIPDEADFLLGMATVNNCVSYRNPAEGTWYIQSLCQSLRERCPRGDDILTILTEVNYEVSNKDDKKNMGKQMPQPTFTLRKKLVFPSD
Method: NVS_ENZ_hCASP8 is a biochemical, single-readout assay that uses extracted gene-proteins from E. coli in a cell-free assay. Measurements were taken 1 hour after chemical dosing in a 96-well plate.NVS_ENZ_hCASP8 is one of one assay component(s) measured or calculated from the NVS_ENZ_hCASP8 assay. It is designed to make measurements of enzyme activity, a form of enzyme reporter, as detected with fluorescence intensity signals by Fluorescence technology.Data from the assay component NVS_ENZ_hCASP8 was analyzed into 1 assay endpoint. This assay endpoint, NVS_ENZ_hCASP8, was analyzed in the positive analysis fitting direction relative to DMSO as the negative control and baseline of activity. Using a type of enzyme reporter, loss-of-signal activity can be used to understand changes in the enzymatic activity as they relate to the gene CASP8. Furthermore, this assay endpoint can be referred to as a primary readout, because this assay has produced multiple assay endpoints where this one serves a enzymatic activity function. To generalize the intended target to other relatable targets, this assay endpoint is annotated to the protease intended target family, where the subfamily is cysteine protease.
Binding assays used specific radioligands (tritiated, iodinated) with non-radioactive competitive displacement ligands in agonist or antagonist protocols (as indicated) and various reference compounds and inhibitors to titrate specific binding to receptors and transporters. Most enzyme assays (CYPs, kinases, phosphatases, proteases, HDACs) used recombinant protein and specific substrates (fluorescence mostly, some colorimetric and radioactive) and inhibitors, followed by a biochemical separation of substrate and product. All assays for the biochemical HTS were initially run in duplicate at a single concentration (10 uM for CYP450 assays and 25 uM for all others). […] Each assay was run with positive and negative controls, and concurrent controls on every plate. The follow-up (secondary) screen tested active chemical-pairs in concentration series, as well as a few additional assays not tested in the primary screen, some selected negative inactives, and several cases re-run in the concentration series for confirmatory purposes.

[2] = biological target: human Dual Specificity Protein Phosphatase 3 (DUSP3), DUSP3 (gene 1845) (UniProt P51452); experiment: NVS_ENZ_hDUSP3: NovaScreen (NVS) Enzymatic Assay for human Dual Specificity Protein Phosphatase 3 (DUSP3) (AID 2283152);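 also: phosphatase activity of recombinant human DUSP3 on a fluorogenic substrate without cells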
Chain of human Dual Specificity Protein Phosphatase 3 (DUSP3), DUSP3 (gene 1845) (P51452 whole entry, looked up): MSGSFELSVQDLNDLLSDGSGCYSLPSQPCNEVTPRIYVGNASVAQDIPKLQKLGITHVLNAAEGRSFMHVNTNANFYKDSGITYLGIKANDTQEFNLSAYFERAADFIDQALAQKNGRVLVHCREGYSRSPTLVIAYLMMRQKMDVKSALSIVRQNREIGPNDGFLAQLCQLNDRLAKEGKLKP
Method in brief: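 Cell-free fluorescence-intensity enzyme activity assay with recombinant protein and substrate; loss of signal fitted relative to DMSO baseline. Primary screen in duplicate at 25 uM, actives then run in concentration series; measured 0 h after dosing.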

[3] = biological target: human Elastase, ELANE (gene 1991) (UniProt P08246); experiment: NVS_ENZ_hElastase: NovaScreen (NVS) Enzymatic Assay for human Elastase (AID 2283153)
Chain of human Elastase, ELANE (gene 1991) (P08246 whole entry, looked up): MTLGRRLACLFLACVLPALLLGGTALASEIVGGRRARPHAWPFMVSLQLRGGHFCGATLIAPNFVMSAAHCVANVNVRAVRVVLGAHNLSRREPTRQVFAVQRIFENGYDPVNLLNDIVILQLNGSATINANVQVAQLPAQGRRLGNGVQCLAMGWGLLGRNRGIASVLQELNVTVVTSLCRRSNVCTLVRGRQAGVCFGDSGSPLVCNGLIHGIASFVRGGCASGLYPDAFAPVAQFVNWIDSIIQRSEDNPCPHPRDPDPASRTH
Method in brief: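 Concentration-response to 50 uM max, run singly for chemicals passing a threshold (e.g., 30% inhibition) in a duplicate 25 uM single-point screen. Neutrophil-derived human elastase, absorbance read-out of enzyme activity at 1.5 h; DMSO baseline.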

[4] = biological target: human Esterase Plasma (ES), BCHE (gene 590) (UniProt P06276); experiment: NVS_ENZ_hES: NovaScreen (NVS) Enzymatic Assay for human Esterase Plasma (ES) (AID 2283157)
Chain of human Esterase Plasma (ES), BCHE (gene 590) (P06276 whole entry, looked up): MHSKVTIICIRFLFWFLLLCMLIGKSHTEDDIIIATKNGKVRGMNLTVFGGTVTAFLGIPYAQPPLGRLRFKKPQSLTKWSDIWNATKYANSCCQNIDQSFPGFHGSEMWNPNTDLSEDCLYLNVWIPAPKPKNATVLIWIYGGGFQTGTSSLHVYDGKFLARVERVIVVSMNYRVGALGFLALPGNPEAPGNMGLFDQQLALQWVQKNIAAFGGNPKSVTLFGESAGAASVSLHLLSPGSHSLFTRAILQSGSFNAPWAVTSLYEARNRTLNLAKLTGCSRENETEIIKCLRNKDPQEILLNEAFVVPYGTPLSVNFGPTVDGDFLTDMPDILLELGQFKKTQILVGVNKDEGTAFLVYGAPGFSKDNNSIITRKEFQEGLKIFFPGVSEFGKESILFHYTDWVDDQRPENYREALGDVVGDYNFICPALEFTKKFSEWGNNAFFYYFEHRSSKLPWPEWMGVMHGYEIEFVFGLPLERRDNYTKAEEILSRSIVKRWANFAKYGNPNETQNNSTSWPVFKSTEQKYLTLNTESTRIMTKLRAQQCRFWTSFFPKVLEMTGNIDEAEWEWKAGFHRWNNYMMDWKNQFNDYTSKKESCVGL
Method: NVS_ENZ_hES is a biochemical, single-readout assay that uses extracted gene-proteins from Human plasma in a cell-free assay. Measurements were taken 0.25 hour after chemical dosing in a 96-well plate.NVS_ENZ_hES is one of one assay component(s) measured or calculated from the NVS_ENZ_hES assay. It is designed to make measurements of enzyme activity, a form of enzyme reporter, as detected with absorbance signals by Colorimetric technology.Data from the assay component NVS_ENZ_hES was analyzed into 1 assay endpoint. This assay endpoint, NVS_ENZ_hES, was analyzed in the positive analysis fitting direction relative to DMSO as the negative control and baseline of activity. Using a type of enzyme reporter, loss-of-signal activity can be used to understand changes in the enzymatic activity as they relate to the gene BCHE. Furthermore, this assay endpoint can be referred to as a primary readout, because this assay has produced multiple assay endpoints where this one serves a enzymatic activity function. To generalize the intended target to other relatable targets, this assay endpoint is annotated to the esterase intended target family, where the subfamily is pseudocholinesterase.
(§1) Binding assays used specific radioligands (tritiated, iodinated) with non-radioactive competitive displacement ligands in agonist or antagonist protocols (as indicated) and various reference compounds and inhibitors to titrate specific binding to receptors and transporters. Most enzyme assays (CYPs, kinases, phosphatases, proteases, HDACs) used recombinant protein and specific substrates (fluorescence mostly, some colorimetric and radioactive) and inhibitors, followed by a biochemical separation of substrate and product. All assays for the biochemical HTS were initially run in duplicate at a single concentration (10 uM for CYP450 assays and 25 uM for all others). Assay-chemical combinations meeting a pre-defined threshold (e.g., 30% inhibition and other criteria defined below) were then run in singleton concentration-response format with maximum concentration of 20 uM for CYPs and 50 uM for all others. Each assay was run with positive and negative controls, and concurrent controls on every plate. The follow-up (secondary) screen tested active chemical-pairs in concentration series, as well as a few additional assays not tested in the primary screen, some selected negative inactives, and several cases re-run in the concentration series for confirmatory purposes.

[5] = biological target: human Casein Kinase 2- alpha 2 beta 2 (CK2a2b2), CSNK2A1 (gene 1457) (UniProt P68400); experiment: NVS_ENZ_hCK2a2b2: NovaScreen (NVS) Enzymatic Assay for human Casein Kinase 2- alpha 2 beta 2 (CK2a2b2) (AID 2283147)
Chain of human Casein Kinase 2- alpha 2 beta 2 (CK2a2b2), CSNK2A1 (gene 1457) (P68400 whole entry, looked up): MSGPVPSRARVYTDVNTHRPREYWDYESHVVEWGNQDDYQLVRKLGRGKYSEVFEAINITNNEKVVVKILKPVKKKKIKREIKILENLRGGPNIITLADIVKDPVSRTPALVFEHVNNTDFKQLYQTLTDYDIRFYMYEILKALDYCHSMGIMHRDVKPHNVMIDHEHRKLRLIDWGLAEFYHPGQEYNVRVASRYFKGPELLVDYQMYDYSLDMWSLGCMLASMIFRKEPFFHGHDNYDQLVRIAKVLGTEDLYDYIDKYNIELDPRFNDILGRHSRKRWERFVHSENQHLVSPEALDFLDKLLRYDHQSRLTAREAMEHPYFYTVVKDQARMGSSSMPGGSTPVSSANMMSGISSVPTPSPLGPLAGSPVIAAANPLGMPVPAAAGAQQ
Method: NVS_ENZ_hCK2a2b2 is a biochemical, single-readout assay that uses extracted gene-proteins in a cell-free assay. Measurements were taken 1 hour after chemical dosing in a 384-well plate.NVS_ENZ_hCK2a2b2 is one of one assay component(s) measured or calculated from the NVS_ENZ_hCK2a2b2 assay. It is designed to make measurements of enzyme activity, a form of enzyme reporter, as detected with fluorescence intensity signals by Fluorescence and electrophoretic mobility shift technology.Data from the assay component NVS_ENZ_hCK2a2b2 was analyzed into 1 assay endpoint. This assay endpoint, NVS_ENZ_hCK2a2b2, was analyzed in the positive analysis fitting direction relative to DMSO as the negative control and baseline of activity. Using a type of enzyme reporter, loss-of-signal activity can be used to understand changes in the enzymatic activity as they relate to the gene CSNK2A1. Furthermore, this assay endpoint can be referred to as a primary readout, because this assay has produced multiple assay endpoints where this one serves a enzymatic activity function. To generalize the intended target to other relatable targets, this assay endpoint is annotated to the kinase intended target family, where the subfamily is serine/threonine kinase.
as §1

[6] = biological target: human Ephrin type-A Receptor 2 (EphA2), EPHA2 (gene 1969) (UniProt P29317); experiment: NVS_ENZ_hEphA2: NovaScreen (NVS) Enzymatic Assay for human Ephrin type-A Receptor 2 (EphA2) (AID 2283155)
Chain of human Ephrin type-A Receptor 2 (EphA2), EPHA2 (gene 1969) (P29317 whole entry, looked up): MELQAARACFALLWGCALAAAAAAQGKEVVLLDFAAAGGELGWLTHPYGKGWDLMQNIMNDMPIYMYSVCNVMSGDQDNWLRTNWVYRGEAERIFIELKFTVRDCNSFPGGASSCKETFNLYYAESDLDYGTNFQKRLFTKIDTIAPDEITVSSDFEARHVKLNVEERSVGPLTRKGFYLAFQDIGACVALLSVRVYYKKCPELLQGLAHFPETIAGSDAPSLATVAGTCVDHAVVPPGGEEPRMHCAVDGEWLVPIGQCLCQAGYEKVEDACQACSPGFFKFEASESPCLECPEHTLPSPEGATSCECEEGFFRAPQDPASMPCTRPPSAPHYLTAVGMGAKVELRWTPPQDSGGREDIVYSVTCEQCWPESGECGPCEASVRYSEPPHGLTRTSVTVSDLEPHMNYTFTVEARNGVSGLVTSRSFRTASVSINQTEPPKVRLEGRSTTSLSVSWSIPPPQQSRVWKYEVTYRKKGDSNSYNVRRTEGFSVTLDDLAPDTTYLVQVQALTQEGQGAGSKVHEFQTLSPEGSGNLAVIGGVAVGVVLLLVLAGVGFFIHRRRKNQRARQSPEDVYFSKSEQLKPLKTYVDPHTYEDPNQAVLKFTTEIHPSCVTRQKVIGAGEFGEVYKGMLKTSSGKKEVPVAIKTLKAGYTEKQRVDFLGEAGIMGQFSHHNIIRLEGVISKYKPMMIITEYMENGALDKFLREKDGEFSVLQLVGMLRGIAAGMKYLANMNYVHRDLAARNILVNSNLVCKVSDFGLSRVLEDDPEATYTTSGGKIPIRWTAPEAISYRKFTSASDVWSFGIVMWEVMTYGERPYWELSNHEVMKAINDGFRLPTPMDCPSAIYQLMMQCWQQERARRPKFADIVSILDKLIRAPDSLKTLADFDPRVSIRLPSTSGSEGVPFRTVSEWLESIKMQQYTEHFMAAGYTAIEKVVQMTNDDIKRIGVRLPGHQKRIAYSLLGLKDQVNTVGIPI
Method in brief: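 Enzyme activity of recombinant EphA2 read by fluorescence after mobility-shift separation, 1 h after dosing. Chemicals first tested at 25 uM (duplicate); those passing threshold run as concentration series, top 50 uM, single replicate, relative to DMSO.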

[7] = biological target: human Colony Stimulating Factor 1 Receptor (CSF1R), CSF1R (gene 1436) (UniProt P07333); experiment: NVS_ENZ_hCSF1R: NovaScreen (NVS) Enzymatic Assay for human Colony Stimulating Factor 1 Receptor (CSF1R) (AID 2283150)
Chain of human Colony Stimulating Factor 1 Receptor (CSF1R), CSF1R (gene 1436) (P07333 whole entry, looked up): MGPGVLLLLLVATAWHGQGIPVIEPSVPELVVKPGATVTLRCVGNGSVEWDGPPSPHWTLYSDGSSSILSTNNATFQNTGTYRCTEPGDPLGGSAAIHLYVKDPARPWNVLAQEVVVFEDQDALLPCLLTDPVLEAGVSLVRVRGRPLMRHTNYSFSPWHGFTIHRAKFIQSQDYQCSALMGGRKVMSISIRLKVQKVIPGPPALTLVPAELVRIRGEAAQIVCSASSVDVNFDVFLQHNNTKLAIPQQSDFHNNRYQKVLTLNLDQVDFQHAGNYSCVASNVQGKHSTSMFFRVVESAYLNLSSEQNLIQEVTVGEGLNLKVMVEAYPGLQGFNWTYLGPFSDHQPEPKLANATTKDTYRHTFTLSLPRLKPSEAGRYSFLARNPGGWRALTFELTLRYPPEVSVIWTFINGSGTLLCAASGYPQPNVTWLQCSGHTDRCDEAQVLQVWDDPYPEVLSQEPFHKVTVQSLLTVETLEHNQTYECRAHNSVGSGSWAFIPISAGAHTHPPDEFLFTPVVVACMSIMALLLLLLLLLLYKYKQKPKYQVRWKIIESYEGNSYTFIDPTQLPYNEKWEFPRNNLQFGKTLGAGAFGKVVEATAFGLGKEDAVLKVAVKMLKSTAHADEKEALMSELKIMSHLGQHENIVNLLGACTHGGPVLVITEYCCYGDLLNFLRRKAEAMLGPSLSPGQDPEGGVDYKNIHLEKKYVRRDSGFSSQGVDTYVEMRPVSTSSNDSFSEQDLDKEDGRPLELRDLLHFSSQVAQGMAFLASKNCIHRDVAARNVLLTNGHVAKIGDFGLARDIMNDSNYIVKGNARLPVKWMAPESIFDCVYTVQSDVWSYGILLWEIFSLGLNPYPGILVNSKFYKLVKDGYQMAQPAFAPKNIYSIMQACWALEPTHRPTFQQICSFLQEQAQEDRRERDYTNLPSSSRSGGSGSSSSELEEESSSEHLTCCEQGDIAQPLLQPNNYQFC
Method in brief: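 Compounds screened in duplicate at 25 uM, then concentration-response (top 50 uM) for those passing threshold such as 30% inhibition; recombinant CSF1R activity measured 1 h post-dosing via fluorescent substrate/product mobility-shift separation, loss of signal versus DMSO.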

[8] = biological target: human Casein Kinase 1-delta (CK1D), CSNK1D (gene 1453) (UniProt P48730); experiment: NVS_ENZ_hCK1D: NovaScreen (NVS) Enzymatic Assay for human Casein Kinase 1-delta (CK1D) (AID 2283148)
Method in brief: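 Recombinant human CK1-delta, cell-free; fluorescent substrate with electrophoretic mobility-shift separation of product, read 1 h after dosing. Single 25 uM duplicate screen, then concentration-response up to 50 uM; loss of signal vs DMSO.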

[9] = biological target: human Ephrin type-B Receptor 1 (EphB1), EPHB1 (gene 2047) (UniProt P54762); experiment: NVS_ENZ_hEphB1: NovaScreen (NVS) Enzymatic Assay for human Ephrin type-B Receptor 1 (EphB1) (AID 2283154)
Chain of human Ephrin type-B Receptor 1 (EphB1), EPHB1 (gene 2047) (P54762 whole entry, looked up): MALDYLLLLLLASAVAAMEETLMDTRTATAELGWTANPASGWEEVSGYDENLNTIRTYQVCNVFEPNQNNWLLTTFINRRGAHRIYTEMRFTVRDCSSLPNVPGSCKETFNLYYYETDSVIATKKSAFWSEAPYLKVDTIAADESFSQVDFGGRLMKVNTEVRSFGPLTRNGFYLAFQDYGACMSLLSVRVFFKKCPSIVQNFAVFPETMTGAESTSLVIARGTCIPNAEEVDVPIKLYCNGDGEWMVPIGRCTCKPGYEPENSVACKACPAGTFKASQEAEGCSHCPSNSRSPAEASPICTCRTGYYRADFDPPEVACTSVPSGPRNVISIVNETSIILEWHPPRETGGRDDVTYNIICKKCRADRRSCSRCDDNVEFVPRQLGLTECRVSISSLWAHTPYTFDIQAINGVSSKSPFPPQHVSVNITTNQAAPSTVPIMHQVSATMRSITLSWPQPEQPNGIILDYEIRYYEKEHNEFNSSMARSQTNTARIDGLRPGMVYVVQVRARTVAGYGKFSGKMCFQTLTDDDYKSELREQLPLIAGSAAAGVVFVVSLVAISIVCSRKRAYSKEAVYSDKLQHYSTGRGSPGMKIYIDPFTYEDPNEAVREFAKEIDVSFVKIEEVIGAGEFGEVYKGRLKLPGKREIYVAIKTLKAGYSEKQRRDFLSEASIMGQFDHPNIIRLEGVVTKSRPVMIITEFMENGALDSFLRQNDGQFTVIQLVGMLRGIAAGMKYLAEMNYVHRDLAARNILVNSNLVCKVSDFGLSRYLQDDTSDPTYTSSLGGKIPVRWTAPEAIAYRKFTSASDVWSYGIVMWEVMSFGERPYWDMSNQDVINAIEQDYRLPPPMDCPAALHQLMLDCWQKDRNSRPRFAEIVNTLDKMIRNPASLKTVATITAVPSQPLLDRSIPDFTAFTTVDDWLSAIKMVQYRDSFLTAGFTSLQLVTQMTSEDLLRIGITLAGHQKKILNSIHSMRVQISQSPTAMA
Method in brief: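 Recombinant EphB1 activity read by fluorescence after mobility-shift separation of product from substrate, 1 h post-dosing. Compounds screened in duplicate at 25 uM; inhibition scored as signal loss relative to DMSO.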

[10] = biological target: human Ephrin type-B Receptor 2 (EphB2), EPHB2 (gene 2048) (UniProt P29323); experiment: NVS_ENZ_hEphB2: NovaScreen (NVS) Enzymatic Assay for human Ephrin type-B Receptor 2 (EphB2) (AID 2283156)
Method in brief: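 Compounds were first tested in duplicate at 25 uM, with hits rerun singly in concentration series up to 50 uM. Enzyme activity on fluorescent substrate was read at 1 h by mobility-shift separation, scored as signal loss relative to DMSO.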

S=C1NCCN1
outcome [1]: inactive | outcome [2]: inactive | outcome [3]: inactive

CC(C)[C@H](C(=O)O[C@H](C#N)c1cccc(Oc2ccccc2)c1)c1ccc(Cl)cc1
outcome [3]: inactive

CCOP(=S)(OCC)Oc1cc(C)nc(C(C)C)n1
outcome [3]: inactive

CNC(=O)ON=C(SC)C(=O)N(C)C
AC50 [4]: 20.2 µM (active)

O=C(O)c1cc(Oc2ccc(C(F)(F)F)cc2Cl)ccc1[N+](=O)[O-]
outcome [1]: inactive | outcome [5]: inactive | outcome [6]: inactive

CC[C@H](C)[C@H]1O[C@]2(C=C[C@@H]1C)C[C@@H]1C[C@@H](C/C=C(\C)[C@@H](O[C@H]3C[C@H](OC)[C@@H](O[C@H]4C[C@H](OC)[C@@H](NC)[C@H](C)O4)[C@H](C)O3)[C@@H](C)/C=C/C=C3\CO[C@@H]4[C@H](O)C(C)=C[C@@H](C(=O)O1)[C@]34O)O2
outcome [2]: inactive

CCOP(=O)(OCC)Oc1cc(C)nc(C(C)C)n1
outcome [3]: inactive

COc1ccc(C(=CC(=O)N2CCOCC2)c2ccc(Cl)cc2)cc1OC
outcome [1]: inactive

CCCOc1nn(C(=O)NS(=O)(=O)c2ccccc2C(=O)OC)c(=O)n1C
outcome [7]: inactive

Nc1nc(N)nc(NC2CC2)n1
outcome [1]: inactive | AC50 [8]: 16.3 µM (active)

CCOP(=S)(OCC)Oc1ccc([N+](=O)[O-])cc1
AC50 [4]: 17.5 µM (active)

COP(=O)(OC)SCn1c(=O)oc2cc(Cl)cnc21
AC50 [4]: 18.5 µM (active)

C=C(C)[C@H]1Cc2c(ccc3c2O[C@@H]2COc4cc(OC)c(OC)cc4[C@@H]2C3=O)O1
outcome [2]: inactive

CCCCSP(=O)(SCCCC)SCCCC
outcome [9]: inactive

CC(Oc1cccc(Cl)c1)C(=O)O (centres undefined)
AC50 [5]: 15 µM (active)

COP(=O)(OC)OC(Br)C(Cl)(Cl)Br (centres undefined)
AC50 [4]: 3.82 µM (active)

Cc1nn(-c2cc(NS(C)(=O)=O)c(Cl)cc2Cl)c(=O)n1C(F)F
outcome [1]: inactive

CC(COc1ccc(Oc2ccccc2)cc1)Oc1ccccn1 (centres undefined)
outcome [9]: inactive

CNC(=O)Oc1cccc2c1OC(C)(C)O2
outcome [9]: inactive

COP(=O)(OC)C(O)C(Cl)(Cl)Cl (centres undefined)
outcome [9]: inactive

CNc1cnn(-c2cccc(C(F)(F)F)c2)c(=O)c1Cl
outcome [10]: inactive

CCCOCC(=Nc1ccc(Cl)cc1C(F)(F)F)n1ccnc1
outcome [2]: inactive

CCOP(=S)(Oc1cnc(C(C)(C)C)nc1)OC(C)C (centres undefined)
outcome [5]: inactive | AC50 [4]: 25 µM (active)

CCc1cccc(C)c1N(C(=O)CCl)C(C)COC (centres undefined)
outcome [9]: inactive

CN(C)[C@@H]1C(=O)C(C(N)=O)=C(O)[C@@]2(O)C(=O)C3=C(O)c4c(O)cccc4[C@@](C)(O)[C@H]3[C@H](O)[C@@H]12
AC50 [1]: 15.8 µM (active) | outcome [1]: inactive | AC50 [5]: 23.1 µM (active) | AC50 [7]: 12.5 µM (active) | AC50 [2]: 2.62 µM (active) | AC50 [6]: 7.61 µM (active) | outcome [6]: inactive | outcome [4]: inactive

CCOP(=S)(OCC)OC(Cl)C(Cl)(Cl)Cl (centres undefined)
outcome [9]: inactive | AC50 [4]: 16.2 µM (active)

CCCCOC(=O)c1ccccc1C(=O)O
outcome [4]: inactive

CCCSP(=O)(OCC)Oc1ccc(Br)cc1Cl (centres undefined)
AC50 [3]: 25 µM (active) | outcome [9]: inactive | AC50 [4]: 0.968 µM (active)

CCCCOC(=O)[C@@H](C)Oc1ccc(Oc2ccc(C#N)cc2F)cc1
outcome [2]: inactive

CC(C)=CC1C(C(=O)OCN2C(=O)C3=C(CCCC3)C2=O)C1(C)C (centres undefined)
AC50 [1]: 25 µM (active)

CCC(=O)Nc1ccc(Cl)c(Cl)c1
AC50 [5]: 1.66 µM (active) | AC50 [8]: 23.6 µM (active)

C#CCC1=C(C)C(OC(=O)C2C(C=C(C)C)C2(C)C)CC1=O (centres undefined)
outcome [2]: inactive
